Assay results from PubChem BioAssay AID2685 (National Center for Advancing Translational Sciences (NCATS), 2010).
“And” between values parts separate entries of the source, which are not always exact repeats. Equal entries are not always repeated. Screen size: about 320,000 compounds; about 2,100 (0.66%) were called active. Roughly 53% stayed inconclusive and do not appear here. The sample holds actives, similar compounds and a random draw of the others, so the mix is not that of the screen. Calls follow the shape of the dose curve; as a rule, active = well fitted inhibition curve with a large enough effect in the signal ratio, with a control signal flat (not every such curve was filed as active); inconclusive = small, poorly fitted or top-dose-only effect, or effect the other way, or a change in a side signal; inactive = flat fitted curve, though single readings scatter; the % refers to the signal ratio.

Assay: qHTS Assay for Lipid Storage Modulators in Drosophila S3 Cells;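 as to cell number change: cells counted by Cell Tracker Red CMTPX staining in the red channel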; as to lipid storage change, negative = inhibition: % is scaled to controls: 0 for no effect and ±100 for the full control effect
Details: BODIPY lipid droplet fluorescence, 18-24 h, cells fed with added oleic acid; cell number change: measured here: cell count max response; series mostly up to 46.1 µM; lipid storage change, negative = inhibition: at the top concentration
Summary of the method: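 Drosophila S3 cells got compounds at several concentrations plus oleic acid (400 uM solution). Laser-scanning cytometry with 488 nm excitation read lipid droplets at 500-530 nm and cells at 575-640 nm. Percent activity was relative to 20 uM Triacsin C.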
Potency is read from the fitted curve at half-maximal effect.

Row | SMILES | lipid storage change, negative = inhibition | cell number change [%] | outcome | Potency
1 | CC(=O)NC(c1cccs1)c1cc(F)c2cccnc2c1O (centres undefined) |  |  |  | 8.4% and -17.4%
2 | CCC(C(=O)NCc1ccco1)N(C(=O)CNS(=O)(=O)c1ccc(F)cc1)c1ccccc1F (centres undefined) | -15.5% (inactive) | -1.9 |  | 
3 | O=C(c1c(F)cccc1F)N1CCCC1 | 0.776% (inactive) | 7.6 |  | 
4 | COC(=O)c1c(NC(=O)C2CC2)sc2c1CCN(C(C)=O)C2 |  |  | inactive | 
5 | CN(C(=O)C1CCC(=O)N(Cc2ccccc2F)C1)C1CCOCC1 (centres undefined) | 0.902% (inactive) | 7.76 |  | 
6 | COc1ccc(-n2c(C)cc(C(=O)NC3CCCCC3)c2C)cc1 | -14.2% (inactive) | -26.1 |  | 
7 | O=C1NCCN1C(=O)C12CC3CC(CC(C3)C1)C2 | 0.211% (inactive) | -1.76 |  | 
8 | COc1cc(/C=C2\SC(=S)N(CC(=O)Nc3ccc(O)cc3)C2=O)cc(OC)c1OC | 12.1% (inactive) | 19.7 |  | 
9 | O=C(CN1CCC(O)CC1)N1c2ccccc2C=Cc2ccccc21 | -0.597% (inactive) | 5.26 |  | 
10 | CCCCSc1nc2sc3c(c2c(=O)n1-c1ccc(C)cc1)CCN(C)C3 | -30% (inactive) | 14.8 |  | 
11 | CN(Cc1ccccc1)C(=O)COc1ccc(N(C)S(=O)(=O)c2ccc(F)cc2)cc1 | -2.56% (inactive) | -1.11 |  | 
12 | O=C(NCS(=O)(=O)c1ccccc1)c1ccccc1 |  | 0.335 |  | 23.1 µM (active)
13 | O=C(Nc1cccc(NC(=O)c2ccco2)c1)c1ccc([N+](=O)[O-])cc1 | 4.21% (inactive) | 3.56 |  | 
14 | CCOC(=O)Cn1c(=O)c2c(nc3n2CCS3)n(C)c1=O | 11.5% (inactive) | 2.48 |  | 
15 | O=C(NNC(=O)c1ccc2ccccc2n1)c1ccc(O)cc1 | 13% (inactive) | -5.74 |  | 
16 | CC(=O)Nc1ccc(S(=O)(=O)N(C)CC(=O)OCC(=O)N2CCc3ccccc32)cc1 |  | -7.07 |  | 20.6 µM (active)
17 | N=C(N)Sc1nc(N2CCCCC2)nc(N2CCCCC2)n1 | -23.5% (inactive) | 2.17 |  | 
18 | COC(=O)c1c(C)[nH]c(C(=O)/C=C/c2ccc(C)cc2)c1C | -0.587% (inactive) | 11.4 |  | 
19 | O=C(CN1C(=O)C2C3CCC(C3)C2C1=O)OCC(=O)c1cccc([N+](=O)[O-])c1 (centres undefined) | 4.51% (inactive) | 2.72 |  | 
20 | CC(=O)Nc1ccc(S(=O)(=O)NC2=C(N3CCN(c4ccc(F)cc4)CC3)C(=O)c3ccccc3C2=O)cc1 |  | 3.49 | inactive | 
21 | COc1ccc(C(=O)NCCc2cnc[nH]2)cc1OC | 19.2% (inactive) | -11.3 |  | 
22 | CCN1CCN(C(=S)Nc2ccc(C(C)=O)cc2)CC1 | 9.37% (inactive) |  |  | 
23 | CCc1nc(SCC(=O)Nc2ccccc2)c2c(=O)n(C)c(=O)n(C)c2n1 |  | -27.3 |  | 7.31 µM (active)
24 | O=C(O)c1cc(N=Nc2c(O)ccc3ccccc23)cc(C(=O)O)c1 |  | 0.308 | inactive | 
25 | Cc1cc2[nH]c(=O)c(=O)[nH]c2cc1S(=O)(=O)Nc1cccc(C)c1C | 14.4% (inactive) | -1.15 |  | 

Row | SMILES | lipid storage change, negative = inhibition | cell number change [%] | outcome | Potency
26 | COc1cc(C(=O)O)ccc1OCC(=O)N1CCOCC1 | -14.9% (inactive) | -12 |  | 
27 | COc1ccc(Cn2nc(C)cc2C)cc1OC | 29.5% (inactive) |  |  | 
28 | Cc1nn(-c2ccccc2)c(Cl)c1/C=N/NC(=O)CNc1n[nH]c(=O)[nH]c1=O | -0.0956% (inactive) | 11.6 |  | 
29 | CCC(=O)Nc1ccc(/C=C(\C(C)=O)C(=O)c2ccccc2)cc1 |  | -16.8 | inactive | 
30 | COc1ccc(C2CC(O)(c3ccccc3)Oc3cc(OC)cc(OC)c32)cc1 (centres undefined) | -17.8% (inactive) | -14.8 |  | 
31 | COc1ccc2[nH]c(=O)c(CN(C(=O)C3CCCO3)c3ccc(C)cc3)cc2c1 (centres undefined) | 22.5% (inactive) | -16.8 |  | 
32 | COc1cccc(C2/C(=C(\O)c3c(C)nc4c(C)cccn34)C(=O)C(=O)N2CCCN(C)C)c1 (centres undefined) | 6.42% (inactive) | -2.27 |  | 
33 | CC(=O)C1=C(O)C(=O)N(c2ccc(S(N)(=O)=O)cc2)C1c1cccc([N+](=O)[O-])c1 (centres undefined) | -11.7% (inactive) | 5.32 |  | 
34 | CN(c1ccccc1)S(=O)(=O)c1ccc(C(=O)NCc2ccccc2F)cc1 |  | -21.4 |  | 13 µM (active)
35 | COc1cccc2cc(C(=O)OCc3ccccc3)c(=O)oc12 |  | -24.9 |  | 1.46 µM (active)
36 | CN(C)S(=O)(=O)c1ccc(C(=O)NCCOc2ccc(F)cc2)cc1 |  | 5.77 |  | 18.4 µM (active)
37 | CN(c1cccc(NC(=O)CN(c2cccc(Cl)c2)S(=O)(=O)c2ccc(Cl)cc2)c1)S(C)(=O)=O |  | -18.4 | inactive | 
38 | COc1ccc(NC(=O)c2ccccc2N2C(=O)C3C4C=CC(C5CC45)C3C2=O)c(OC)c1 (centres undefined) | -7% (inactive) | -15.3 |  | 
39 | COC(=O)CN1C(=O)NC2(CCCc3ccccc32)C1=O (centres undefined) | -10.4% (inactive) | 1.11 |  | 
40 | O=C(NCCc1ccccc1)C1CCCN1C(=O)Nc1ccc(F)cc1 (centres undefined) | 7.13% (inactive) | -10 |  | 
41 | COc1ccc(C(=O)NCCc2c[nH]c3ccccc23)cc1OC | 18% (inactive) | -1.75 |  | 
42 | COCc1nnc(NS(=O)(=O)c2ccc(F)cc2)s1 | 6.26% (inactive) | -4.6 |  | 
43 | O=C(NC(=S)NCc1cccnc1)c1cc2ccccc2o1 | 4.99% (inactive) | -19.5 |  | 
44 | COCc1c(C(=O)N/N=C/c2c[nH]c3ccccc23)nnn1-c1nonc1N |  | -1.35 |  | 0.164 µM (active)
45 | CCC(C(=O)NCc1ccco1)N(C(=O)CNS(=O)(=O)c1ccc(C)cc1)c1ccccc1OC (centres undefined) | 6.8% (inactive) | -11.8 |  | 
46 | Cc1c(Cl)cccc1NC(=S)N1CCC(N(C)CC2CCCO2)CC1 (centres undefined) | 5.5% (inactive) | 7.58 |  | 
47 | Cc1ccnc(NC(=O)c2ccc(Cl)s2)c1 |  |  | inactive | 
48 | COCCNC(=O)CN(C(=O)Cn1nnc2ccccc21)c1ccc(C)c(F)c1 | 9.15% (inactive) | -2.04 |  | 
49 | O=C(CN(C(=O)CCC(=O)Nc1nccs1)c1ccc2c(c1)OCO2)NCc1ccccc1 |  |  | inactive | 
50 | O=S(=O)(Nc1ccncc1)c1ccc(Cl)cc1 |  | -14.9 |  | 10.3 µM (active)
